Source: PubChem BioAssay
Shown are actives, neighbours in structure and some others; about 2% of the full set was active somewhere.
JMJD2E inh – qHTS Assay for Inhibitors of Human Jumonji Domain Containing 2E (JMJD2E). JMJD2E catalytic domain, FDH-coupled NADH fluorescence (FDH is formaldehyde dehydrogenase). Potency, µM (top dose mostly 57.1 µM), actives largely listed as inhibitors. 230,000 tested, 1.6% active. AID 2147, 2009; active = well fitted inhibition curve with a large enough effect, not every such curve was filed as active; inconclusive = small, poorly fitted or top-dose-only effect, or another doubt; inactive = no such curve, though single readings can be large or run the other way; also: nearly all actives have a fitted effect of over 50% in size
Target sequence (B2RXH2 1-337 limits assumed): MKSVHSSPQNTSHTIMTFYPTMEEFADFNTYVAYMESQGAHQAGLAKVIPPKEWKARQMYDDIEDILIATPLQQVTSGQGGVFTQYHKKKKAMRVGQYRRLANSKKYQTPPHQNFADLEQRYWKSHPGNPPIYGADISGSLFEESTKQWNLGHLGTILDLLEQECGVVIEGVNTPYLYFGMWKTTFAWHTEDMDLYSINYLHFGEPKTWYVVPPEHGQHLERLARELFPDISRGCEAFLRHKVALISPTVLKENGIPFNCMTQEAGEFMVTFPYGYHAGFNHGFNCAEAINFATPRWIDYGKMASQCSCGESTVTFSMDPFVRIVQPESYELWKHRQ
HTT cytoprotect – qHTS Multiplex Assay to Identify Dual Action Probes in a Cell Model of Huntington: Cytoprotection (ATP). PC12 HTT-Q103 induced, cytoprotection, ATP luminescence, 40 h. Potency, µM (top dose mostly 56.4 µM), most hits filed as activators. 230,000 tested, 0.14% active. AID 1471, 2008; also: nearly all actives have a fitted effect of over 45% in size
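Stable PC12 Q103-GFP cells in serum-supplemented, phenol red-free DMEM; induction by tebufenozide at 100 nM final; compound dose series; cell viability quantified luminescently from ATP.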
Coupling enz – qHTS Assay for Inhibitors of Fructose-1,6-bisphosphate Aldolase from Giardia Lamblia: Coupling assay counterscreen | coupling enzyme system counterscreen, AmpLite Red fluorescence | activity change, negative = inhibition, % at 58.2 µM, hits read low | 290,000 tested, 0.67% active; in the data active = activity change below about -30%
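Activity here indicates interference with the coupling reaction, not aldolase inhibition. Compounds at 57.5 uM final met coupling enzymes for 10 min at RT; substrate and AmpLite Red detection followed, with a 525/598 nm fluorescence read after 20 min.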
HTT aggregate – qHTS Multiplex Assay to Identify Dual Action Probes in a Cell Model of Huntington: Aggregate Formation (GFP); Potency, µM (titrated, usually from 46.1 µM), most hits filed as inhibitors; 220,000 tested, 1.1% active; PC12 HttQ103-GFP aggregates, Acumen cytometry, 40 h; AID 1688, 2009; also: nearly all actives have a fitted effect of over 60% in size
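Huntingtin Q103 exon 1–GFP aggregates in induced PC12 cells (100 nM tebufenozide) were quantified by cytometry from lysates, with compounds dosed in titration.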
TR SRC2 fluor cs – Total Fluorescence Counterscreen for Inhibitors of the Interaction of Thyroid Hormone Receptor and Steroid Receptor Coregulator 2 | TRb/SRC2 Texas Red total fluorescence interference | Potency, µM (doses to about 106 µM) | 280,000 tested, 0.29% active | AID 1479, 2009; active = well fitted curve in either direction with a large enough effect; inconclusive = small, poorly fitted or top-dose-only effect
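Flags fluorescent or light-absorbing compounds by total fluorescence, S + 2P, at 555 nm excitation and 632 nm emission. Mixture: 20 nM Texas Red SRC2 peptide, 0.6 uM human TRb LBD, 1 uM T3, 5% DMSO; compound exposure 5 h at ambient temperature.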
TRb-SRC2 inh – qHTS for Inhibitors of the Interaction of Thyroid Hormone Receptor and Steroid Receptor Coregulator 2. Thyroid hormone receptor beta (Homo sapiens), P10828. TRbeta-SRC2 peptide binding, fluorescence polarization; receptor liganded with 1 µM T3. Potency, µM (highest dose often 106 µM), most hits filed as inhibitors. 280,000 tested, 0.065% active. AID 1469, 2008; also: nearly all actives have a fitted effect of over 50% in size
Target sequence (P10828 whole entry, looked up): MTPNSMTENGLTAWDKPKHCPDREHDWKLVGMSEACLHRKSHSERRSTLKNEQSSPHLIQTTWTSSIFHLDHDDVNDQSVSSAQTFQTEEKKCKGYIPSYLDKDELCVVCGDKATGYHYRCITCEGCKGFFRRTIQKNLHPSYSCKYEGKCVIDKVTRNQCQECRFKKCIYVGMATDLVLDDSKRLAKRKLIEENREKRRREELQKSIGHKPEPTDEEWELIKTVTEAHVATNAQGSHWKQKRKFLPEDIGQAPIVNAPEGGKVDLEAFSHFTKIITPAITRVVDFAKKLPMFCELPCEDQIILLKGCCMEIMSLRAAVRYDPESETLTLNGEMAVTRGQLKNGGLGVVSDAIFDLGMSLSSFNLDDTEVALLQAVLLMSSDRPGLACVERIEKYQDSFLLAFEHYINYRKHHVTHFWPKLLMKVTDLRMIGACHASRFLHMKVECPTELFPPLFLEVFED
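Fluorescence polarization of 20 nM Texas Red SRC2 peptide (20-aa NR interaction domain) bound to 0.6 uM human TRb ligand-binding domain, with 1 uM T3, after 5 hr at ambient temperature; inhibition seen as decreased polarization.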
Each line names hits and unclear results; the compound was inactive in the other large screens; [ ] = remark or other dose. Unless noted, calls follow the shape of the dose curve; as a rule, active = well fitted curve in the direction sought with a large enough effect; inconclusive = small, poorly fitted or top-dose-only effect, or another doubt; inactive = no such curve, though single readings can be large; an effect the other way counts as inactive or inconclusive.

Fc1ccc(-c2nn3c(C4COc5ccccc5O4)nnc3s2)cc1 (centres undefined)	none
CCOc1ccc(NC(=O)c2c(NCc3cccs3)sc3c2CCC(C)C3)cc1 (centres undefined)	TR SRC2 fluor cs 355µM[quencher] (no result: JMJD2E inh, HTT cytoprotect, Coupling enz, HTT aggregate)
COc1ccc(OCCn2c(NC(=O)c3ccco3)nc3ccccc32)cc1	HTT aggregate 10µM
CC(=O)OCCCn1c(C)[n+](C)c2cc(Cl)c(Cl)cc21	JMJD2E inh inconclusive
CCc1ccc(OCC(=O)N(Cc2ccc(C(C)C)cc2)C2CCS(=O)(=O)C2)cc1 (centres undefined)	none (no result: JMJD2E inh, HTT cytoprotect, Coupling enz, HTT aggregate)
CC(C)CC(=O)/C=C/n1c(=S)oc2ccccc21	HTT aggregate inconclusive
CC(C)C[C@@H](NC(=O)[C@@H](Cc1ccccc1)NC(=O)c1cnccn1)B(O)O	none (no result: JMJD2E inh, Coupling enz, TR SRC2 fluor cs, TRb-SRC2 inh)
O=[N+]([O-])c1c(Nc2ccccn2)cc(Cl)c2nonc12	JMJD2E inh 1µM, Coupling enz -57.0
O=C(Nc1ccc(N2CCN(C(=O)c3ccccc3)CC2)c(Cl)c1)c1ccco1	HTT aggregate 22µM
CCOC(=O)c1c(-c2ccsc2)csc1N	Coupling enz -34
COc1ccc2c3c([nH]c2c1)C(C)N(CCC(=O)NN)CC3 (centres undefined)	none (no result: JMJD2E inh, HTT cytoprotect, HTT aggregate, TR SRC2 fluor cs, TRb-SRC2 inh)
O=c1oc2ccc3ccccc3c2cc1-c1nnc(Nc2ccc(F)cc2)s1	none (no result: JMJD2E inh, HTT cytoprotect, Coupling enz, HTT aggregate)
CCn1cc(/C=N/NC(=O)c2ccc(C#N)cc2F)c2ccccc21	Coupling enz -32
CCN(CC)c1ccc(/C=N/NC(=O)OC)c(O)c1	JMJD2E inh 13µM
Cc1ccccc1NCC(=O)N=Nc1c(O)[nH]c2ccc([N+](=O)[O-])cc12	none
N#Cc1c(Cl)nsc1NC(=O)c1ccccc1	HTT aggregate 4µM
CCOC(=O)c1ccc(Nc2ncnc3ccc(C)cc23)cc1	JMJD2E inh inconclusive
O=C(O)c1ccccc1Nc1cc(Cl)c2nonc2c1[N+](=O)[O-]	none (no result: JMJD2E inh, HTT cytoprotect, HTT aggregate, TR SRC2 fluor cs, TRb-SRC2 inh)
c1ccc(CSc2ccc(-c3cccs3)nn2)nc1	HTT aggregate 0.032µM
Cn1nc(C(F)(F)F)c(/C=N/OC(=O)c2ccccc2Cl)c1SCc1ccc(Cl)cc1	HTT aggregate inconclusive
CC(C)Cn1[nH]c2c3c(ccc2c1=O)C(=O)c1ccccc1C3=O	Coupling enz -30, HTT aggregate 22µM
COC(=O)c1ccc2c(c1)C(C)(C)C(/C=C/c1ccccc1O)=[N+]2C	JMJD2E inh inconclusive, HTT aggregate 3.5µM, TR SRC2 fluor cs 20µM[fluorescent], TRb-SRC2 inh 20µM
O=C(Nc1cccc(C(F)(F)F)c1)c1ccc2c(c1)nnn2C1CCCC1	none (no result: JMJD2E inh, HTT cytoprotect, Coupling enz, HTT aggregate)
CC(=O)/C=C/n1c(=S)oc2ccccc21	HTT aggregate 7.1µM
COc1ccc([N+](=O)[O-])cc1NC(=O)COC(=O)Cc1cc(OC)c(OC)c(OC)c1	HTT aggregate inconclusive (no result: HTT cytoprotect)
Cc1sc(NC(=O)c2ccco2)nc1-c1ccc2c(c1)CC(C)N2C(=O)C1CC1 (centres undefined)	JMJD2E inh inconclusive, HTT aggregate 16µM
CCCN1C/C(=C/c2ccc3c(c2)OCO3)C(=O)/C(=C/c2ccc3c(c2)OCO3)C1	JMJD2E inh 10µM
CCCc1sc(N/N=C/c2ccccn2)nc1-c1ccc(F)cc1	HTT aggregate inconclusive
CCOC(=O)c1cc2n(c1/N=C/N(C)C)-c1ccccc1C2=O	JMJD2E inh inconclusive, Coupling enz -35.4
O=S(=O)(c1cccs1)N1CCCc2cccc(O)c21	JMJD2E inh inconclusive, HTT aggregate 11µM
COc1ccc(-c2nnc(-c3cc4ccccc4oc3=O)o2)cc1	none
CCCCCCCCS(=O)C1CS(=O)(=O)CC1O (centres undefined)	TR SRC2 fluor cs 10µM[fluorescent], TRb-SRC2 inh 5.01µM
COC(=O)c1c(-c2ccccc2)c[nH]c1C	HTT aggregate 22.4µM (no result: HTT cytoprotect)
O=C(c1cccc2c1-c1ccccc1/C2=N/O)N1CCCCC1	HTT aggregate 11µM
COCCCNC(=O)c1ccc2c3c(onc13)-c1ccccc1C2=O	JMJD2E inh inconclusive, Coupling enz -31.6
O=C(/C=C/c1ccc(O)c(O)c1)OCCc1ccccc1	JMJD2E inh 20µM (no result: HTT cytoprotect, HTT aggregate)
N#Cc1ccccc1-c1ccc2ncnc(NCc3ccccc3)c2c1	none (no result: JMJD2E inh, HTT aggregate, TR SRC2 fluor cs, TRb-SRC2 inh)
CCOc1ccc(-c2cc(NC(=O)c3ccc(C)cc3)c(C(=O)OC)s2)cc1	none (no result: JMJD2E inh, HTT cytoprotect, Coupling enz, HTT aggregate)
CSCC[C@H](NC(=O)[C@H](CC(C)C)N(C)C(=O)[C@@H]1CCCN1C(=O)[C@H](Cc1ccccc1)NC(=O)[C@H](Cc1ccccc1)NC(=O)CCC(C)N)C(=O)O (some centres undefined)	none (no result: JMJD2E inh, HTT cytoprotect, HTT aggregate)
N#CC(=NCCO)C1=C(O)c2ccccc2C1=O	none (no result: JMJD2E inh, Coupling enz, HTT aggregate, TR SRC2 fluor cs, TRb-SRC2 inh)
O=C(c1ccc(=O)oc1)N1CCCc2ccccc21	JMJD2E inh 14µM
C=CCN=c1scc(-c2ccc(F)cc2)n1/N=C/c1ccccn1	none
C[C@H]1Cc2c(-c3ccccc3)nc3c(c2CO1)CN(C(=O)c1ccco1)CC3	none (no result: HTT aggregate)
CCOC(=O)C1=C(Cc2ccc(Cl)cc2)C(=O)c2ccccc2C1=O	JMJD2E inh inconclusive, Coupling enz -37
O=C(Cc1ccc(S(=O)(=O)N2CCOCC2)s1)Nc1nc2c(s1)CCCC2	Coupling enz -59
Cc1ccc(Nc2c(-c3ccccn3)nc3cc(C)ccn23)cc1	HTT aggregate 7.9µM
CC1=NN(c2ccc(Cl)cc2)C(=O)C1C(c1cccc(O)c1)c1c(C)[nH]n(-c2ccc(Cl)cc2)c1=O (centres undefined)	JMJD2E inh 3.2µM, HTT aggregate 13µM
CCOc1cc(C(=O)Nc2ccc(NC(=O)c3cc4ccccc4o3)c(OC)c2)cc(OCC)c1OCC	TR SRC2 fluor cs 35µM[quencher] (no result: JMJD2E inh, HTT cytoprotect, Coupling enz, HTT aggregate)
COc1ccc(Cn2c(=O)c3ccccc3n3c(-c4ccc(C)cc4)nnc23)cc1	none (no result: JMJD2E inh, HTT cytoprotect, Coupling enz, HTT aggregate)
